We go through 40 compounds from PubChem BioAssay (Tox21).

Results filed as inconclusive are left out. Calls of active or inactive are those of the source. Calls follow the shape of the dose curve; as a rule, active = well fitted curve in the direction sought with a large enough effect in the signal ratio in the repeat runs (not every such curve was filed as active); inconclusive = weak or mixed curves, or a change in a side signal; inactive = no such curve, though single readings can be large or run the other way; the % refers to the signal ratio.

The nature of this experiment: qHTS assay to identify small molecule agonists of the NFkB signaling pathway (AID 1159509). The conditions noted are these: NFkB-bla ME-180 cells, beta-lactamase FRET ratio, 5 h; series mostly up to 61 µM. An excerpt:
National Center for Advancing Translational Sciences [NCATS]
NIH Chemical Genomics Center [NCGC]
U.S. Environmental Protection Agency [EPA]
National Institutes of Environmental Health Sciences [NIEHS]
National Toxicology Program [NTP]
U.S. Food and Drug Administration [FDA]
Transcription factors and their stimulated target gene expression play pivotal roles across many cellular processes including responses to environmental stimuli. Proper regulation of associated pathways is critical to maintain cell health and function. Constitutive activation of transcription factor pathways has been implicated in tumors as it may block cellular functions such as apoptosis and lead to invasion and metastasis. One important transcription factor that stimulates gene expression in response to cytokines, UV radiation, and other stimuli is nuclear factor-kappa B (NFkB). To measure activation of the NFkB pathway, the CellSensor NFkB-bla ME-180 cell line (Life Technologies, Carlsbad, CA) that stably expresses beta-lactamase reporter gene under the regulation of a NF-kB response element was used. This assay allows measurement of the NFkB pathway activity induced by compounds in a ME-180 cell line. This system quantitates NF-kB activity using a FRET-based assay system where beta-lactamase expression disrupts FRET, allowing for fluorescent measurement of activity. This cell line has been used to screen the Tox21 10K compound library and to identify compounds that induce the NFkB pathway activity.
Tox21 Assay Protocol Summary:
NFkB-bla ME-180 cells were dispensed at 2,000 cells/6 uL of assay medium per well into black wall/clear-bottom 1536-well plates using a Multidrop Combi (ThermoFisher Scientific, Waltham, MA) dispenser. After the assay plates were incubated at 37 C and 5% CO2 for an overnight, 23 nL of compounds dissolved in DMSO, positive controls or DMSO only was transferred to the assay plate by a Pintool station (Kalypsys, San Diego, CA). The assay plates were incubated at 37 C and 5% CO2 for 5 hr. One uL of LiveBLAzer B/G FRET substrate (Life Technologies) was added using a Flying Reagent Dispenser (Aurora Discovery, San Diego, CA) and the plates were incubated at room temperature for 1.5 hr. Fluorescence intensity (405 nm excitation, 460 nm and 530 nm emissions) was measured using an Envision plate reader (PerkinElmer, Shelton, CT).
Consider `Cc1ccc(N)c(S(=O)(=O)O)c1`, for which the outcome was inactive.
Under `NCCc1ccc(O)c(O)c1` stands “inactive”.
The same measure for `Oc1ccc(OCc2ccccc2)cc1`: “inactive”; for `ClC1=C(Cl)C(Cl)(Cl)C(Cl)=C1Cl`: “inactive”.
For `COC(=O)Nc1nc2ccc(Sc3ccccc3)cc2[nH]1`, the outcome was inactive.
`Cc1cc(Cc2ccc(N)c(C)c2)ccc1N`: the result was inactive.
Turning to `C=C(C#N)C(=O)OCC`, the result was inactive.
In the case of `CCCCCCCCC`, the result was inactive.
Turning to `O=S(=O)(O)c1cc(S(=O)(=O)O)c2c(N=Nc3ccccc3)c(O)ccc2c1`, the outcome was inactive.
With `O=C(c1cc(O)c(O)c(O)c1)c1ccc(O)c(O)c1O`, the outcome was inactive.
`CCCCC(CC)COC(=O)/C=C\C(=O)OCC(CC)CCCC` (stereo not given): the outcome was inactive.
For `CCCCCC/C=C/CCCCCCCC(=O)O`, the outcome was inactive.
Turning to `Cc1cc(=O)[nH]c(C(C)C)n1`, the result was inactive.
As to `OC[C@@H](O)[C@H](O)[C@H](O)[C@@H](O)CO`, the outcome was inactive.
`O=[N+]([O-])c1cc(N(CCO)CCO)ccc1NCCO`: the outcome was inactive.
Take `Cc1cc(O)c2c(c1)C(=O)c1cc(O)cc(O)c1C2=O`: the result was inactive.
In the case of `CC1(C)O[C@@H]2C[C@H]3[C@@H]4C[C@H](F)C5=CC(=O)CC[C@]5(C)[C@H]4[C@@H](O)C[C@]3(C)[C@]2(C(=O)CO)O1`, the result was inactive.
Turning to `O=C(O)c1ccc([N+](=O)[O-])cc1`, the result was inactive.
Consider `O=[N+]([O-])C(CO)(CO)CO`, for which the result was inactive.
`Cc1ccc(C)c(C)c1`: the result was inactive.
For the compound `C=C(C)C(=O)OCC(CC)(COC(=O)C(=C)C)COC(=O)C(=C)C`, the outcome was inactive.
Under `O=S(=O)(Oc1ccc(Cl)cc1Cl)c1ccccc1` stands “inactive”; under `CCCCC(CC)COC(C)=O` (stereo not given), “inactive”; under `O=C(c1ccc(O)cc1)c1ccc(O)cc1O`, “inactive”.
Regarding `O=[N+]([O-])c1cccc(Cl)c1`, the outcome was inactive.
Turning to `C=C1C2CCC(C2)C1(C)C` (stereo not given), the result was inactive.
Take `c1ccc2ccccc2c1`: the outcome was inactive.
In the case of `NC(=O)NNc1ccccc1`, the outcome was inactive.
The same measure for `OC1CCCC1`: “inactive”; for `Oc1c(Cl)cc(Cl)c(Cl)c1Cl`: “inactive”.
On to `C=C(C)C(=O)OCCCCCC`, for which the result was inactive.
Under `CC1COc2ccccc2N1C(=O)C(Cl)Cl` (stereo not given) stands “inactive”.
As to `OCC1CCCO1` (stereo not given), the result was inactive.
As to `Oc1ccc2ccccc2c1N=Nc1ccccc1`, the result was inactive.
Regarding `CC1CC(OC(=O)c2ccccc2O)CC(C)(C)C1` (stereo not given), the outcome was inactive.
In the case of `CCOC(=O)C1OC1c1ccccc1` (stereo not given), the outcome was inactive.
In the case of `CC1=C(CC(=O)O)c2cc(F)ccc2/C1=C\c1ccc(S(C)=O)cc1` (stereo not given), the outcome was inactive.
On to `CCCCCCOC(C)=O`, for which the outcome was inactive.
Take `CCCCCCCCCC(=O)O`: the outcome was inactive.
As to `C=CC(=O)OCCCCCCCC(C)C`, the result was inactive.
